Test results taken from PubChem BioAssay (NCI).
The panel holds about 83,000 compounds, 20% with a hit somewhere; the sample as a whole holds those more often.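 Method: cells in 96-well plates; compound added at one concentration; 48 h incubation; percent growth measured; values under 10 scored active.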 Active and inactive are the calls of the source.

Tested on: SK-OV-3 ovarian
Assay: NCI-60 one-dose screen, 48 h (100 = growth as untreated, 0 = no growth, -100 = all killed)
Conditions: 10 µM unless noted

Row | SMILES | growth
1 | CC1(C)[C@@H](O[C@@H]2OC[C@@H](O[C@@H]3O[C@H](CO)[C@@H](O)[C@H](O)[C@H]3O[C@@H]3OC[C@@H](O)[C@H](O)[C@H]3O)[C@H](O)[C@H]2O[C@@H]2O[C@H](CO)[C@@H](O)[C@H](O)[C@H]2O)CC[C@]2(C)[C@H]3CC[C@]45OC[C@@]6(CC[C@](C)(C=O)C[C@H]64)[C@H](O)C[C@@]5(C)[C@]3(C)CC[C@@H]12 | -98.4% (active)
2 | O=C(CCl)NNc1nccc(Nc2ccc(S(=O)(=O)Nc3ccncc3)cc2)n1 | 90.5% (inactive)
3 | CS(=O)(=O)Nc1cc(-c2ccc3ncc(C#N)c(Nc4ccc(F)c(Cl)c4)c3c2)cnc1Cl | -25.7% (active)
4 | Cc1[nH]c(C2CC(c3ccc(C(F)(F)F)c(F)c3)=NN2c2ccccc2)c(C)c1C(=O)NCC(F)(F)F (centres undefined) | 85.6% (inactive)
5 | O=P(O)(O)OCC1OC(n2cnc3c(NCc4ccco4)ncnc32)C(O)C1O (centres undefined) | 1.95% (active)
6 | C=CN(C(=O)N1CCN(c2cc3c(cc2F)c(=O)c(C(=O)O)cn3C2CC2)CC1)c1nc(-c2ccc(OC)cc2)cs1 | 17.6% (inactive)
7 | CC(=O)Oc1ccc(OC(C)=O)c2ccccc12 | 102% (inactive)
8 | O=C1c2ccccc2C(=O)c2c1cc1c(c2[N+](=O)[O-])OCO1 | -14.7% (active)
9 | Cc1cccc2c1C[C@@]1(C2=O)C(c2ccc(C(C)(C)C)cc2)=NOS1=O (some centres undefined) | 98.4% (inactive)
10 | COc1cccc(Nc2ncnc3cc(NC(=O)CCl)ccc23)c1 | -15.9% (active)
11 | NC(N)=NS(=O)(=O)c1ccc(NC2=C(I)C(=O)c3ncccc3C2=O)cc1 | 87.8% (inactive)
12 | Cc1c(CN)cc(-c2ccc(Cl)cc2)n1-c1ccccc1 | 85.4% (inactive)
13 | O=C1Nc2ccccc2C1(c1c[nH]c2ccccc12)c1c[nH]c2ccccc12 | 72.8% (inactive)
14 | CCn1c(-c2cc3c([nH]c4ccccc43)c(-c3cccc(O)c3)n2)n[nH]c1=S | 55.8% (inactive)
15 | CCN(CC)c1ccc(/C=N/NC(=O)Cc2ccc(Nc3ccnc(C(F)(F)F)c3)cc2)c(O)c1 | 28% (inactive)
16 | COc1ccc2c(c1)c(-c1nc(-c3c[nH]c4ncccc34)cs1)cn2CCCN1CCOCC1 | 51.8% (inactive)
17 | CNC(C)[C@H]1CCC2C3CC=C4C(=O)[C@@H](NC(=O)C=C(C)C)CC[C@]4(C)C3CC[C@@]21C (some centres undefined) | 46.4% (inactive)

Row | SMILES | growth
18 | CN(Cc1ccccc1)c1nc(Cl)c(C2CC(c3ccccc3)=NN2c2ccccc2)s1 (centres undefined) | 85.3% (inactive)
19 | N#CC1=C(N)Oc2ccc3ccccc3c2C1c1ccc([N+](=O)[O-])cc1 (centres undefined) | 83.4% (inactive)
20 | COc1ccc(C(=O)Cn2c(C(=O)c3ccc(OC)cc3)nc3ccccc32)cc1 | 67.1% (inactive)
21 | CC1C(/C=N/NC(N)=S)C(C#N)(C#N)C1(C#N)C#N (centres undefined) | 95.8% (inactive)
22 | O=C(Cc1ccc(/C=C/C(=O)c2ncc[nH]2)cc1)Nc1cc(C(F)(F)F)cc(C(F)(F)F)c1 | 105% (inactive)
23 | CCOC(=O)c1ccccc1-c1c2ccc(=[N+](C)C)cc-2oc2cc(N(C)C)ccc12 | -2.61% (active)
24 | CCN1C(=O)N(CC)C2C1NN=c1s/c(=C\c3ccc(C(F)(F)F)cc3)c(=O)n12 (centres undefined) | 36.5% (inactive)
25 | Cc1nn(-c2ccccc2)c(N)c1N=C1NC(=O)/C(=C/c2ccc(Br)cc2)S1 | 84.8% (inactive)
26 | O=C(c1c[nH]c2ccccc12)c1n[nH]c(=S)n1-c1cccc(Br)c1 | 91.8% (inactive)
27 | Cc1ccc(/C=C/C(=O)Nc2ncc(Cc3ccc(F)cc3)s2)o1 | 64.6% (inactive)
28 | O=C1/C(=C\c2cccc3nccnc23)SC(=S)N1CCc1ccc(O)cc1 | 110% (inactive)
29 | COc1cccc(/C=C/C(=O)c2cccc(Nc3nc(Nc4ccccc4)nc(Nc4ccccc4)n3)c2)c1 | 101% (inactive)
30 | C=C1C(=O)O[C@H]2[C@H]1CC/C(COC(=O)c1cc3cc(Cl)ccc3[nH]1)=C\CC[C@@]1(C)O[C@@H]21 | 27.6% (inactive)
31 | COc1ccc(Cn2cc(C(=O)N=Nc3c(O)[nH]c4c(C)cccc34)nn2)cc1 | 110% (inactive)
32 | NC(=O)c1cnc(Nc2cccc(N)c2)nc1NCCCNC(=O)C1CCC1 | 27.1% (inactive)
33 | CC1=C2[C@@H](CC1)[C@]1(C)O[C@@](C3CCCCC3)(C[C@H]1OC(=O)CO)[C@H]2OC(=O)/C=C/c1ccccc1 | 86% (inactive)
34 | O=C(Nc1cnc(Nc2ccc(N3CCOCC3)nc2)nc1Oc1ccc(C(F)(F)F)cc1)c1ccncc1 | 101% (inactive)
